# Test results from PubChem BioAssay AID1508600 (Functional Genomics Laboratory (NCATS/FGL), 2020).
# The campaign covered roughly 53,000 sequences. About 3,700 (7%) were called active. This is one part of a sample in which actives are shown more often than they occur.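 Rule for the calls: active = gene knockdowns whose robust z-score for IL-1 alpha signal is at least 2 or at most -2, so actives lie on both sides; inactive = the rest.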
# Test: Components of the Cytosolic LPS Sensing Pathway: Gene Identification via Genome-wide siRNA Screen;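 note: robust z of the log signal after scaling to non-targeting control siRNA wells of the plate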
# Settings: RAW264.7 macrophages, IL-1a HTRF, actives lie on both sides, screened at 100 nM (by protocol), cells primed 5 h with Pam3CSK4 first
# Outline: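 IL-1a HTRF of supernatants after 24 hour LipidA transfection of Pam3CSK4-primed (5 hours) RAW264.7 cells, 48h post-siRNA transfection (100 nM). Scores: percent of plate negative-control median, then log-based robust z-score.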
row,Sequence,z-score
1,CCUGAUUGGGAUCUCAAGATT against Ccdc12,-0.673 (inactive)
2,GGAUGCUGAUUUAAAGACUTT against Rai14,1.69 (inactive)
3,CCACAUAUAUCAACAAGCUTT against Olfr916,-0.257 (inactive)
4,AUUCGGGAAAAUUUUAGACTT against Rbfox3,-0.171 (inactive)
5,GGAAGCAUCUCAUUAUUCATT against Lamp2,0.0306 (inactive)
6,CCUACCGUUACCUAAGUGATT against Kcnj5,-1.15 (inactive)
7,CCUCACUGGUACAAUCCCATT against Tsg101,-0.906 (inactive)
8,GGCAAAGUUGCCAGAUGAATT against Mettl23,2.42 (active)
9,CCCGGGUCUUUGAUAUCUUTT against Evi5l,2.03 (active)
10,GGACAUAAUCAAAGACAUCTT against Ddc,1.15 (inactive)
11,GCAGGAUGUGACAGAUACATT against Pdcd2,0.185 (inactive)
12,AAGAAUACUCAGAUCAGUUTT against Magee2,0.111 (inactive)
13,GGAAACCGUUCUCAUUAAATT against Mrpl30,0.599 (inactive)
14,CUUUUGUAAAGCCUUCCACTT against Zfp708,-0.259 (inactive)
15,CCUGCUGGGAUUUAUUCAATT against Pmvk,2.52 (active)
16,GCCUUAGGUUGAUAGGAGGTT against Tas2r110,-0.191 (inactive)
17,GCUCAUCAAGCUGUACCUATT against Eif2b1,1.16 (inactive)
18,GGAAAAAGAGGCCUCAAAGTT against Nek5,1.46 (inactive)
19,GGAGAUCUGUGAUGAGGUGTT against Nudt22,2.07 (active)
20,GGAACUUGGUAUUUAGAUCTT against Rhot2,0.295 (inactive)
21,GGAUGAAACUAUUCAGCACTT against Chml,-0.635 (inactive)
22,CCCUGAUGACAGAAGAAUCTT against Tyms,-0.802 (inactive)
23,GGAAUUAGAGACUGCGGAATT against Zfp821,0.422 (inactive)

row,Sequence,z-score
1,GGUGAUCAGCAUGGUGGGUTT against Pold1,0.208 (inactive)
2,GGUAUCAAAACAACAGUCCTT against Upk1b,-0.709 (inactive)
3,GGACUAGAAUAUCACAACGTT against Iqub,0.905 (inactive)
4,CCUUAUCUGGAGUGCGAGATT against Gpr158,0.452 (inactive)
5,GGGAUUUUGAGUUUGAUGCTT against Zc3h10,-1.03 (inactive)
6,GAAGGGACUUCAAAGUUGATT against Ndufb10,3.3 (active)
7,GUAUGUUGACAUUUGCCUGTT against Olfr113,-2.05 (active)
8,GGCGAUUAUGGAAAAAUGUTT against Osbpl11,-0.431 (inactive)
9,CCUUUAAAGGGCAUAUUCATT against Clip1,1.46 (inactive)
10,CGCUGCUUUUCCUAGCAGATT against Orai1,0.194 (inactive)
11,GGCCUGUUUUUGCAUUUUATT against 9030612E09Rik,-0.0316 (inactive)
12,CCCAGGUGAGACCUUUACCTT against Fndc3b,-1.76 (inactive)
13,GCAGUCAAUUCCCUUUUACTT against Ankmy1,-0.876 (inactive)
14,GCUAGCCAGUGCAUUCACATT against Srp68,-2.96 (active)
15,GGACUUUUCUUUUGGAAGGTT against Nbl1,-0.08 (inactive)
16,GAAAUUCUUCCAGUGGAAGTT against Lrp2bp,0.958 (inactive)
17,GGUCAAGAAAUGGGCAAGCTT against Arhgdib,1.14 (inactive)
18,GCAUAUAACCGAGUUGAUUTT against Cdcp1,0.183 (inactive)
19,CGACAGAGGAAAACAUAAATT against St13,-2.55 (active)
20,AUCCAUUUUGUGCUAGGCATT against Cacfd1,0.473 (inactive)
21,GGAAACCUACCAAGAAACGTT against Fam234a,-0.293 (inactive)
22,CCCUGACCUUCAGAUUGUGTT against Olfr788,0.14 (inactive)
23,GCAAUCGACCGCAUCCUAATT against Gm4827,-1.32 (inactive)

row,Sequence,z-score
1,GCCACUCAUAUUGAUCCAUTT against Prss34,-2.31 (active)
2,GGCGAUAAGGAACAGAAGUTT against Ppp3r1,-0.199 (inactive)
3,GCCCUACCUUGAAUCCCAUTT against Olfr532,-1.75 (inactive)
4,GGAAGAGAAACGACAAAAUTT against Olfr293,1.46 (inactive)
5,GCCACUUCACAGCAAGCUATT against Cdk2ap1,3.27 (active)
6,GGCCGGUUAGCUAAUCAGATT against Armc10,2.03 (active)
7,GCGAAAAAGAUCGUCCUUGTT against Polr3a,-0.444 (inactive)
8,CCAACCAGACUUAUUUAAUTT against Zfp37,1.61 (inactive)
9,GGUCUCACAAAAACAGUUCTT against Casq2,-0.317 (inactive)
10,GACAAGUUCUCAAGUAUCCTT against 1110006O24Rik,-2.02 (active)
11,GCGCGAUAGAUUUUGUUUATT against Ier5l,-0.427 (inactive)
12,GGAAAAAGCUGUGAUACUUTT against Hspbap1,-0.895 (inactive)
13,GCACACCCAAUGCUCUAAGTT against Nprl3,1.25 (inactive)
14,CCGUCCCUAUGAAAUCAGCTT against Lrat,2.28 (active)
15,GCUAGACCUCACUGUUUUUTT against Sprr2i,1.03 (inactive)
16,GGUCACUGUUAGUUAUUAATT against Tcerg1l,0.954 (inactive)
17,GCAAGUCGAGGUAGAUUGCTT against Rap1a,0.515 (inactive)
18,GGGACACACCAUCAAAAGGTT against Kank4,-2.32 (active)
19,GGACACAGCAAGGAAGAAATT against Mad2l1bp,0.335 (inactive)
20,GGAGAGUGUGUUUUCAGGCTT against Bop1,3.08 (active)
21,GGAAAACGAGUCAAACUCATT against Lnx2,3.4 (active)
22,GGAUCUAAGGAAGUUUCUGTT against Gfpt2,0.594 (inactive)
23,GCAUUUCACCUGGAGCCUUTT against Zfp108,-1.11 (inactive)
